The source made the active and inactive calls.

Among the data in PubChem BioAssay are composite z-score and z-score values, retold here.

Experiment [1] has as its system PRMT1 (protein arginine N-methyltransferase 1). The experiment is described as follows: PRMT1 binders on small-molecule microarrays, primary screen, biochemical, small-molecule microarray, 635 nm fluorescence (AID 1088).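 Also: binding of Prmt1 protein to compounds spotted on small-molecule microarray slides.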 To be noted: small-molecule microarray binding, higher = more signal.
Experiment [2] is described as follows: yeast growth modulation, basal conditions, primary screen, YJM789 clinical isolate, OD600, 24 h (AID 1089).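 Also: growth of clinical yeast isolate S. cerevisiae YJM 789 seeded 1000 cells per well; test concentration not given here.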 To be noted: S. cerevisiae YJM789 growth, higher = more signal, called active from +8 up or from −8 down.
A short description of experiment [3]: fission yeast growth modulation, primary screen, strain 972, OD600, 24 h, no modulator (AID 1090).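 Also: basal condition with compound alone and no growth modifier present; test concentration not given here.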 To be noted: S. pombe 972 growth, higher = more signal, called active from +8 up or from −8 down.
The nature of experiment [4]: S. cerevisiae growth modulation with rapamycin, primary screen, strain BY4716, OD600, 96 h (AID 1091). Also: test concentration not given here. To be noted: higher = more signal, called active from +8 up or from −8 down.
The target in experiment [5] is Torsin-1A-interacting protein 2 (Homo sapiens) (UniProt Q8NFQ8). The experiment is described as follows: LULL1 binders on small-molecule microarray, primary screen, cell lysate, human LULL1 lysate, 635/667 nm fluorescence (AID 1092).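 Also: probe is lysate of COS7 cells overexpressing human LULL1; score merges per-feature 667 nm fluorescence with signal-to-noise.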 To be noted: hLULL1 lysate binding, 635 nm fluorescence, higher = more signal.
Torsin-1A-interacting protein 2 (Homo sapiens), sequence (Q8NFQ8 whole entry, looked up): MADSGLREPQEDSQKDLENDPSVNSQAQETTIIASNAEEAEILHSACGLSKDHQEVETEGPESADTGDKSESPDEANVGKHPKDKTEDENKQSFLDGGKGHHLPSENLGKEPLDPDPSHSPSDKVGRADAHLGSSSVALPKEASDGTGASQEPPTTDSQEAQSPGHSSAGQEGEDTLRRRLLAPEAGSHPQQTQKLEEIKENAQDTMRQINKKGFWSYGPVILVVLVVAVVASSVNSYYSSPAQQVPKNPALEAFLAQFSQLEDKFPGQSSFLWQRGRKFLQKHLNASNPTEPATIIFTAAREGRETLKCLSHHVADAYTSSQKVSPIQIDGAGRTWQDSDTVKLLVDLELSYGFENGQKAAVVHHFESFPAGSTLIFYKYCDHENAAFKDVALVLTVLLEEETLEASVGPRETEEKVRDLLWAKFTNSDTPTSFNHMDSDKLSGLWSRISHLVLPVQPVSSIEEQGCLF
Experiment [6] is described as follows: E. coli growth modulation, two-sided OD650, primary screen, E. coli filamentation project, strain DRC41, 24 h (AID 1093).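 Also: MC1000 strain lacking acrAB efflux and sulA so SOS filamentation is blocked; test concentration not given here.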 To be noted: OD650, 24 h, higher = more signal, called active from +8 up or from −8 down.
Experiment [7] can be described thus: small-molecule microarray binders of probe aLefty2, primary screen, biochemical, biotinylated probe, 635/667 nm fluorescence (AID 1094).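 Also: score merges spot fluorescence near 667 nm with spot signal-to-noise ratio.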 To be noted: higher = more signal.
Experiment [8] has as its system Noggin (protein binding on small-molecule microarray). Kind of experiment: Noggin binders on small-molecule microarray, primary screen, biochemical, 635/667 nm fluorescence (AID 1095).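 Also: score merges 667 nm feature fluorescence with signal to noise over triplicate slides.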 To be noted: 635 nm fluorescence, higher = more signal.
Experiment [9] concerns the target Neurogenic locus notch homolog protein 3 (Homo sapiens) (UniProt Q9UM47). Kind of experiment: NOTCH3 binders on small-molecule microarray, primary screen, biochemical, 635/667 nm fluorescence (AID 1096). To be noted: NOTCH3 binding, 635 nm fluorescence, higher = more signal.
Experiment [10] can be described thus: small-molecule microarray binders of probe aEGFR, primary screen, biochemical, biotinylated probe, 635/667 nm fluorescence (AID 1097).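 Also: probe is a biotinylated anti-EGFR antibody binding compounds printed on slides; score combines fluorescence near 667 nm and signal to noise of each spot.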 To be noted: higher = more signal.
Experiment [11] relates to Plasmodium falciparum Sir2 (PF13_0152, Sir2A). Kind of experiment: pfSir2 binders on small-molecule microarrays, primary screen, biochemical, small-molecule microarray, 635 nm fluorescence (AID 1098).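 Also: score merges spot fluorescence intensity with its signal-to-noise ratio.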 To be noted: small-molecule microarray binding, fluorescence 635 nm; higher = more signal.
The nature of experiment [12]: small-molecule microarray binders of probe aDKK1, primary screen, biochemical, biotinylated probe, 635/667 nm fluorescence (AID 1099).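 Also: score merges 667nm spot fluorescence with signal to noise across triplicate slides; reference of the scale not given here.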 To be noted: higher = more signal.
A short description of experiment [13]: small-molecule microarray binders of probe aCHRDL2, primary screen, biochemical, biotinylated probe, 635/667 nm fluorescence (AID 1100). To be noted: higher = more signal.
Experiment [14] in a line: splicing luciferase reporter signal modulators, primary screen, spliceosome inhibition project, cell-based, HEK293, splice +/- reporter (AID 1101).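 Also: HEK293 cells carrying a splicing-competent luciferase reporter gene; test concentration not given here.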 To be noted: luminescence, 24 h, higher = more signal, called active from +8 up or from −8 down.
Experiment [15] concerns the target Fibroblast growth factor 10 (Homo sapiens) (UniProt O15520). Kind of experiment: FGF10 binders on small-molecule microarrays, primary screen, biochemical, small-molecule microarray, 635 nm fluorescence (AID 1102). To be noted: FGF10 binding, fluorescence 635 nm, higher = more signal.
Experiment [16] concerns glycogen synthase kinase-3 (GSK3A per assay name; protocol says GSK3B). The experiment is described as follows: GSK3 binders on small-molecule microarrays, primary screen, biochemical, small-molecule microarray, 635 nm fluorescence, GSK3A (AID 1103). Also: the record names both GSK3A and GSK3B. To be noted: small-molecule microarray binding, fluorescence 635 nm; higher = more signal.
In experiment [17] the target is Epidermal growth factor receptor (Homo sapiens) (UniProt P00533). The experiment is described as follows: EGFR binders on small-molecule microarrays, primary screen, biochemical, small-molecule microarray, 635 nm fluorescence (AID 1104).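 Also: score merges 667 nm emission intensity with spot signal to noise over triplicate slides.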 To be noted: EGFR binding, higher = more signal.
Epidermal growth factor receptor (Homo sapiens), sequence (P00533 whole entry, looked up): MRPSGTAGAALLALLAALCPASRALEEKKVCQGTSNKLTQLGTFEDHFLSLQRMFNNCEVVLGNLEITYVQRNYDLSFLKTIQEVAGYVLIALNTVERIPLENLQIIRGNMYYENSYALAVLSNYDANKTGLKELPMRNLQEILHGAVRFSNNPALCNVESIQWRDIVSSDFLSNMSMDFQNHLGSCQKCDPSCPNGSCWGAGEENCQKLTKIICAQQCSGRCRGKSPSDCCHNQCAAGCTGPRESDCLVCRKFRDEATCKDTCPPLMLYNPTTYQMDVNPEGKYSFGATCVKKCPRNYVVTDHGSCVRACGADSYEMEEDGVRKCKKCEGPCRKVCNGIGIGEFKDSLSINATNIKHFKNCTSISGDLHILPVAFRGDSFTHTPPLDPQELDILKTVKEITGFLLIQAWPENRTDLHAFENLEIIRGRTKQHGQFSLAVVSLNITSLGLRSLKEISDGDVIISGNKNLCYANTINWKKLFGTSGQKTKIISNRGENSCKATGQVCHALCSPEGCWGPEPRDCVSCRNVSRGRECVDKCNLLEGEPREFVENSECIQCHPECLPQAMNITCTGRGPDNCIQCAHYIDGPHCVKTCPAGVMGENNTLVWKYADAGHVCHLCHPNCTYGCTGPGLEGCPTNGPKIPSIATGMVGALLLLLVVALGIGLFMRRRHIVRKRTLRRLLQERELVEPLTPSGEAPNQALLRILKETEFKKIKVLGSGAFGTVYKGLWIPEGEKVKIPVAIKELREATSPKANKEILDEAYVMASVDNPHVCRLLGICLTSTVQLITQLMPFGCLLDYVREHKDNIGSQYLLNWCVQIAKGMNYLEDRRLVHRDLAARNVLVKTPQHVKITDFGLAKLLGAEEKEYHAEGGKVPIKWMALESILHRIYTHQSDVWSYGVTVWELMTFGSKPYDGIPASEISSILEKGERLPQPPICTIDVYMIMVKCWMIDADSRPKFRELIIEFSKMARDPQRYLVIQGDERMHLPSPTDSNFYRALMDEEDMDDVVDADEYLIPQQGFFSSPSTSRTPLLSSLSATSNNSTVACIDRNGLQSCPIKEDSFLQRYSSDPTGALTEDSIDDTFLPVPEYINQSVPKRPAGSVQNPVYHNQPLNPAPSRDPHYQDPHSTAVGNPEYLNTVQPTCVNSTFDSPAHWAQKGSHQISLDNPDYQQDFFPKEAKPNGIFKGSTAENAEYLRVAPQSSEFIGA
Experiment [18] addresses Follistatin-related protein 3 (Homo sapiens) (UniProt O95633). Kind of experiment: FSTL3 binders on small-molecule microarrays, primary screen, biochemical, small-molecule microarray, 635 nm fluorescence (AID 1105).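 Also: score merges emission near 667 nm and signal to noise per printed spot across three slides.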 To be noted: FSTL3 binding, higher = more signal.
For experiment [19], the target named is Dickkopf-related protein 1 (Homo sapiens) (UniProt O94907). The experiment is described as follows: DKK1 binders on small-molecule microarrays, primary screen, biochemical, small-molecule microarray, 635 nm fluorescence scan (AID 1106).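 Also: score merges emission near 667 nm with signal to noise over three replicate slides.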 To be noted: DKK1 binding, higher = more signal.
Dickkopf-related protein 1 (Homo sapiens), sequence (O94907 whole entry, looked up): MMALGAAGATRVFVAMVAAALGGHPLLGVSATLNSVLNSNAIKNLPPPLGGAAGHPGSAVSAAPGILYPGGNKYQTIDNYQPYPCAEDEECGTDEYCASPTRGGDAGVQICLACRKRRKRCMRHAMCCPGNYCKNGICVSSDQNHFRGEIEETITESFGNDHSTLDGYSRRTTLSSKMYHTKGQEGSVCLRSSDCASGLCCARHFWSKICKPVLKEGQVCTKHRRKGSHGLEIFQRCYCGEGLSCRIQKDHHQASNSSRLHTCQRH
Experiment [20] concerns Inhibin beta A chain (activin A). The experiment is described as follows: INHBA (activin A) binders on microarrays, primary screen, biochemical, small-molecule microarray, 635 nm fluorescence scan (AID 1107).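 Also: mouse activin A protein probed at 4.33 µg/mL on printed slides; score merges bound-protein fluorescence near 667 nm with spot signal-to-noise.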 To be noted: small-molecule microarray binding, higher = more signal.

Neurogenic locus notch homolog protein 3 (Homo sapiens), sequence (Q9UM47 whole entry, looked up): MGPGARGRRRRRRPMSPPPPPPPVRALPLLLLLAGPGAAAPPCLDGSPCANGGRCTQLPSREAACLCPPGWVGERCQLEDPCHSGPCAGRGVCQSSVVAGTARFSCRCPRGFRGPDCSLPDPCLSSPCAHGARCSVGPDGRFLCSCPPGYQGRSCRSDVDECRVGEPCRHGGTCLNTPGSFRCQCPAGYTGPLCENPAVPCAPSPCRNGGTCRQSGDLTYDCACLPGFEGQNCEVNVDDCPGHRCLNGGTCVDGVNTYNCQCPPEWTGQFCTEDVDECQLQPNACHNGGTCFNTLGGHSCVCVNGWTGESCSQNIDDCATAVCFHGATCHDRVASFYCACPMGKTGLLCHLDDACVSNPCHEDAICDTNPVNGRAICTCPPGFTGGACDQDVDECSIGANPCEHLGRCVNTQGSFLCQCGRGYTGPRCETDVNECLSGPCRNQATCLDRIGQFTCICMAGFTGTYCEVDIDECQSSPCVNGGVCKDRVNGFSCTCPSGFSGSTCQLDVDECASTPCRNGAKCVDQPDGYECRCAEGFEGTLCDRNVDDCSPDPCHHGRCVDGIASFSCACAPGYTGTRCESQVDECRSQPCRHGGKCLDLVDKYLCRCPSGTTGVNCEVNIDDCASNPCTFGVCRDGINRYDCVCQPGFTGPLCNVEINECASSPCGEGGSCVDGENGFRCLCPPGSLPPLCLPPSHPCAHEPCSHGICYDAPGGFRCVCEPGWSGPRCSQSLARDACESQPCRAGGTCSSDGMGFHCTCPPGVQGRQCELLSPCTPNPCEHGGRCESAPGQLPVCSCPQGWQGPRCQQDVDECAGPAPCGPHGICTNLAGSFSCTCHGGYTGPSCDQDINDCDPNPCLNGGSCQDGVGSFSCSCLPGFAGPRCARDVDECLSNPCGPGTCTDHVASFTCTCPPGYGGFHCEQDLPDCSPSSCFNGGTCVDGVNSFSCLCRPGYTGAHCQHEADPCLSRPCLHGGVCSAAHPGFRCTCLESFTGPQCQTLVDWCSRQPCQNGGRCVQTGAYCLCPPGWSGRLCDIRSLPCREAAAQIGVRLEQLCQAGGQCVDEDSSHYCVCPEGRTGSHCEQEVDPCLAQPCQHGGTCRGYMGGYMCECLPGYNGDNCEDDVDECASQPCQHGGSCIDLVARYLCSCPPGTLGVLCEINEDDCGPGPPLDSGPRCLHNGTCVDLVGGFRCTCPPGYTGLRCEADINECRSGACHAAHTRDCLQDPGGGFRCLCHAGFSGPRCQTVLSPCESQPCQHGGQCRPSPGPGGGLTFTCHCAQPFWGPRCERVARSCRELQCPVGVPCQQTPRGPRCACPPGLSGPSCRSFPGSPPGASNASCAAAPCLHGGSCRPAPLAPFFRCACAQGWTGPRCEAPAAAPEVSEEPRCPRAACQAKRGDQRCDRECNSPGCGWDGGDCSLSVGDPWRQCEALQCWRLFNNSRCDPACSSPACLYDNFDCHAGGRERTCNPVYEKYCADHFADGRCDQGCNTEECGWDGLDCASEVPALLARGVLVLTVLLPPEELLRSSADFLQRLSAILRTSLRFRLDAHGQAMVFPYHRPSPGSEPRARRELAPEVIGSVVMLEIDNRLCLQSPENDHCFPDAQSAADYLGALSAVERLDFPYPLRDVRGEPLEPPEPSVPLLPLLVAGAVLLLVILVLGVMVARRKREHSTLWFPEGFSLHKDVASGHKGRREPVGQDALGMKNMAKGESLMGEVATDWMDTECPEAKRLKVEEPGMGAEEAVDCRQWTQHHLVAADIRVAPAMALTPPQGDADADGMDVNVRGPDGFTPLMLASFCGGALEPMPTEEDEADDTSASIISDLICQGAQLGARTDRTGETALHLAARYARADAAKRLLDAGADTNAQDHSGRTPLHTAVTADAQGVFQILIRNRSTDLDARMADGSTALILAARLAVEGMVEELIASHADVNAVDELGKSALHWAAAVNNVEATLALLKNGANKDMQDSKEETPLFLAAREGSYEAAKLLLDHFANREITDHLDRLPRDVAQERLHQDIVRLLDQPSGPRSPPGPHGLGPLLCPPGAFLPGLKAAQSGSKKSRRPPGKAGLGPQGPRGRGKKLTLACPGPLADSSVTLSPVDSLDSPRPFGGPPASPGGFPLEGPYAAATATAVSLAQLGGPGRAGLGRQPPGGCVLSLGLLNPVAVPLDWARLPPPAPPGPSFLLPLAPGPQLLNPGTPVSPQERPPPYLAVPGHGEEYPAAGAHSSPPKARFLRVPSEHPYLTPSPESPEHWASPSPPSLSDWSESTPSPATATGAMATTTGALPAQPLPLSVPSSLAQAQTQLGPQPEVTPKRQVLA
Follistatin-related protein 3 (Homo sapiens), sequence (O95633 whole entry, looked up): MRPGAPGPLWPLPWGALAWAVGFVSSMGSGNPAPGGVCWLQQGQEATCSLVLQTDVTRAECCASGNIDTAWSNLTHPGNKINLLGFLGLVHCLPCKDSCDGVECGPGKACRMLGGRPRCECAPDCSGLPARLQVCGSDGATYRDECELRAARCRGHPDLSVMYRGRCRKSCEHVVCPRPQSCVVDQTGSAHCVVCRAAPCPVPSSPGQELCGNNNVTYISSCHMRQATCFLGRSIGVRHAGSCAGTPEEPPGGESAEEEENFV
Fibroblast growth factor 10 (Homo sapiens), sequence (O15520 whole entry, looked up): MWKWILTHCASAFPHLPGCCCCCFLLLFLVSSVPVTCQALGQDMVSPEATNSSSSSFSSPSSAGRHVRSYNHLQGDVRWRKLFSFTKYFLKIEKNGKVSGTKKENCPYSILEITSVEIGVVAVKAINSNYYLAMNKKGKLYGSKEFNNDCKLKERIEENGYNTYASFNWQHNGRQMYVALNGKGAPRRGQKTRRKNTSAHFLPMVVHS

Regarding `[N-]=[N+]=NCc1ccccc1[C@H]1OC(c2ccc(OCCCO)cc2)=N[C@@]1(CCS(=O)(=O)c1ccccc1)C(=O)NCC(O)CO` (stereo not given in full), the composite z-score amounted to 1.56 in experiment [1]; 3.79 in experiment [5]; 0.0761 in experiment [7]; 0.286 in experiment [8]; 1.06 in experiment [9]; 0.178 in experiment [10]. For the same compound, the composite z-score in experiment [11] is 1.54; in [12] it was 0.658; in experiment [13], 1.18; in experiment [15], 1.32; in experiment [16], 0.752; in [17] it was -0.0986. The composite z-score in [18] is 0.264; in [19], -0.0898; in [20] it was 0.501. The z-score in experiment [2] was 0.633 (inactive); in experiment [3], -0.107 (inactive); in [4], 3.65 (inactive); in experiment [6], -0.28 (inactive); in [14], 0.542 (inactive).

As for `C=CCNC(=O)[C@H]1[C@@H]2C(=O)O[C@@H](c3ccccc3)[C@@H](c3ccccc3)N2[C@@H](c2ccc(O)cc2)[C@]12C(=O)Nc1ccc(C#CC3(O)CCCCCC3)cc12`, the composite z-score was 1.55 in [1]; 3.03 in [5]; -0.0953 in experiment [7]; 1.09 in [8]; 0.354 in experiment [9]; -0.0896 in experiment [10]. The composite z-score in experiment [11] is 1.38; in [12] it was 0.0898; in [13], 0.105; in [15], 0.155; in experiment [16], 0.373; in [17], -0.612. In addition, the values for the composite z-score in experiment [18], in experiment [19] and in experiment [20] were -0.0182, 0.0926 and 0.697, respectively. Moreover, the z-score in [2] was -0.494 (inactive); in experiment [3], 0.369 (inactive); in experiment [4] it was 0.335 (inactive); in [6], -1.08 (inactive); in experiment [14] it was 0.558 (inactive).

For the compound `C=CCOC(=O)[C@H]1[C@@H]2C(=O)O[C@@H](c3ccccc3)[C@@H](c3ccccc3)N2[C@@H](c2ccc(OCCOC(=O)[C@@H]3C[C@@H]4C(=O)N[C@@H](CCCCN(C)C)C(=O)N4[C@@H]3c3ccc(O)cc3)cc2)[C@]12C(=O)Nc1ccccc12`, the composite z-score was 1.55 in [1]; 2.57 in [5]; 0.253 in experiment [7]; 1.7 in experiment [8]; 1.05 in experiment [9]; -0.0177 in experiment [10]. In addition, the composite z-score is 0.913 in experiment [11]; 0.173 in [12]; 0.0016 in experiment [13]; 1.03 in experiment [15]; 1.32 in [16]; 0.961 in experiment [17]. The figures for the composite z-score in experiment [18], in experiment [19] and in experiment [20] were 1.43, 1.27 and -0.471, respectively. For the same compound, the z-score in experiment [2] is 0.693 (inactive); in [3], -2.78 (inactive); in experiment [4], 0.436 (inactive); in experiment [6], -1.6 (inactive); in experiment [14], -0.311 (inactive).

For the compound `O=C(NCC(F)(F)F)[C@@H]1c2ccccc2C(=O)N(Cc2ccc(OC(F)(F)F)cc2)[C@H]1c1ccc(CO)cc1`, the composite z-score in experiment [1] was 1.53; in [5], 1.81; in [7], -0.143; in experiment [8] it was 0.575; in experiment [9], 0.0891; in experiment [10], -0.0978. In addition, the composite z-score in experiment [11] was 1.16; in experiment [12] it was -0.113; in experiment [13] it was 0.433; in experiment [15] it was 0.347; in experiment [16], -0.285; in experiment [17], -0.0633. Further, the composite z-score turned out to be 0.284 in experiment [18], 0.0428 in experiment [19] and 0.551 in experiment [20]. The z-score in experiment [2] is -0.54 (inactive); in [3], -0.046 (inactive); in [4], -1.1 (inactive); in experiment [6], 0.583 (inactive); in experiment [14] it was -0.693 (inactive).

On to `O=C1C2C=CC(C(O)c3ccc(Br)cc3)N(Nc3ccccc3F)C2C(=O)N1c1ccccc1` (stereo not given), for which the composite z-score in experiment [1] is 0.566; in [5] it was 2.97; in [7], -0.103; in experiment [8] it was -0.231; in experiment [9], 0.626; in experiment [10] it was -0.112. In addition, the composite z-score was 0.708 in experiment [11]; 0.0952 in experiment [12]; 0.703 in experiment [13]; 0.118 in experiment [15]; 0.235 in experiment [16]; -0.309 in experiment [17]. Moreover, the composite z-score in [18] was 0.0807; in experiment [19] it was -0.325; in experiment [20], 0.404. For the same compound, the z-score was -1.16 (inactive) in experiment [2]; -0.435 (inactive) in experiment [3]; -1.26 (inactive) in experiment [4]; 0.569 (inactive) in [6]; -1.93 (inactive) in [14].
